Laboratory results from PubChem BioAssay (NCATS).
A number with no mark means an inactive call. Unless noted, calls follow the shape of the dose curve; as a rule, active = well fitted curve in the direction sought with a large enough effect; inconclusive = small, poorly fitted or top-dose-only effect, or another doubt; inactive = no such curve, though single readings can be large; an effect the other way counts as inactive or inconclusive. Results filed as inconclusive are left out.

System: not listed separately
Experiment: qHTS Assay for Identification of Small Molecule Agonists for Hypoxia Response Element Signaling Pathway (AID 914; active = well fitted activation curve with a large enough effect in the signal ratio, with a control signal flat, not every such curve was filed as active; the % refers to the signal ratio; also: % of control where 0% means no effect)
Settings: ME-180 (cervical carcinoma) HRE-bla reporter, beta-lactamase ratio, CoCl2, 17 h; hits give high values
Procedure, shortened: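 HRE-bla ME-180 cells with beta-lactamase reporter under hypoxia response element, compounds with EC50 CoCl2 for 17 hours at 37 C. CCF4 substrate, 460nm/530nm emission ratio gave %Activity; AC50 from titration series.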

| Compound | activation [%] |
| --- | --- |
| COc1ccc(COC(=O)N/N=C2/C[C@@H](O)[C@@H](O)[C@@H]3[C@@H]4C(=O)N(Cc5ccc6c(c5)OCO6)C(=O)[C@H]4CC[C@H]23)cc1 | -9.34 |
| CC(C)=CCC/C(C)=C/CO/N=C1/C[C@@H](O)[C@@H](O)[C@@H]2[C@@H]3C(=O)N(c4cccc(Oc5ccccc5)c4)C(=O)[C@H]3CC[C@@H]12 | 6.84 |
| CCN1C(=O)[C@H]2[C@H]3[C@H](O)[C@H](O)C/C(=N/OCc4ccccc4)[C@H]3CC[C@@H]2C1=O | 7.18 |
| CC(C)=CCC/C(C)=C/CO/N=C1/C[C@@H](O)[C@@H](O)[C@@H]2[C@@H]3C(=O)N(c4cccc(Oc5ccccc5)c4)C(=O)[C@H]3CC[C@H]12 | 7.14 |
| CC(C)CO/N=C1/C[C@@H](O)[C@@H](O)[C@@H]2[C@@H]3C(=O)N(C4CCCCC4)C(=O)[C@H]3CC[C@@H]12 | -7.25 |

System: not listed separately
Experiment: Confirmation and Secondary Assay for Modulators of Hemoglobin Beta Chain Splicing at IVS2 705 locus (AID 930);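 also: HeLa cells stably expressing the EGFP-705 splicing reporter; GFP fluorescence per well restored by corrected splicing of the IVS2-705 intron in EGFP; % of control where 0% means no effect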
Settings: HeLa EGFP-705 splicing reporter, GFP fluorescence, 48 h; series mostly up to 46.1 µM; activation: at the top concentration
Procedure, shortened: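 HeLa cells stably carrying EGFP interrupted by mutant beta-globin intron 2 (IVS2-705) treated 2 days at 37C with compound; 500 nM antisense PNA as control. Correct splicing read as total peak GFP intensity per well by laser-scanning cytometry.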

| Compound | activation |
| --- | --- |
| CC(CCC(=O)O)C1CCC2C3CC[C@H]4CC(O)CC[C@@]4(C)C3CC[C@@]12C (some centres not stated) | 2.98% |
| COc1cc2c(c(OC)c1OC)-c1ccc(OC)c(=O)cc1C(NC(C)=O)CC2 (configuration not stated) | 0.24% |
| CNC(C)C1CC[C@H](N)[C@@H](OC2C(N)C[C@H](N)[C@@H](OC3OC[C@](C)(O)C(NC)[C@H]3O)C2O)O1 (some centres not stated) | 0.554% |
| CC1CC2C3CC(F)C4=CC(=O)C=C[C@@]4(C)[C@@]3(F)C(O)C[C@]2(C)[C@]1(O)C(=O)COC(=O)C(C)(C)C (some centres not stated) | -0.802% |
| CC(C)CC1C(=O)N2CCCC2C2(O)O[C@@](NC(=O)C3C=C4c5cccc6[nH]c(Br)c(c56)CC4N(C)C3)(C(C)C)C(=O)N12 (some centres not stated) | 1.45% |
| CC1CC[C@@]2(C(=O)O)CC[C@]3(C)C(=CCC4[C@@]5(C)CCC(O)C(C)(C)C5CC[C@@]43C)C2C1C (some centres not stated) | -0.895% [at 38.3 µM] |
| C=C1c2c(Cl)ccc(O)c2C(O)=C2C(=O)[C@]3(O)C(O)=C(C(N)=O)C(=O)C(N(C)C)C3C(O)C12 (some centres not stated) | 1.35% |

Target: Alpha-galactosidase A (Homo sapiens) (UniProt P06280)
Sequence (P06280 whole entry, looked up): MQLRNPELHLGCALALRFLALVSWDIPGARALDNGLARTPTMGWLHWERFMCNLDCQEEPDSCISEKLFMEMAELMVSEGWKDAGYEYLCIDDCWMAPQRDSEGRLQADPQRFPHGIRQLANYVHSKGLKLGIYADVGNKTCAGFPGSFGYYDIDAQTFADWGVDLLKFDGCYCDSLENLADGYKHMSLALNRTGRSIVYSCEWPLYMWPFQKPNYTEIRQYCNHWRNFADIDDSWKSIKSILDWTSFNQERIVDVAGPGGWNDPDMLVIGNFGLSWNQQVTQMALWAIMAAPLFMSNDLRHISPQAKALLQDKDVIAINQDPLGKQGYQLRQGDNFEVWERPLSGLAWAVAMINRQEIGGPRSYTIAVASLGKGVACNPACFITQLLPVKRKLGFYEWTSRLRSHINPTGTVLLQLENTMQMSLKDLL
Experiment: Counterscreen for Glucocerebrosidase Inhibitors: qHTS Assay for Human alpha-Galactosidase at pH 4.5 (AID 992); also: 0% is about no effect
Settings: purified enzyme, fluorogenic substrate; series mostly up to 76.9 µM; activity change, negative = inhibition: at the top concentration
Procedure, shortened: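 Human enzyme (2 nM) with 80 uM 4-methylumbelliferyl alpha-D-galactopyranoside in 50 mM citric acid, 0.005% Tween-20, pH 4.5, 20 min at room temperature. Compounds 0.7 nM–77 uM; fluorescence Ex 365/Em 440 after pH 10 stop; AC50 from Hill fits.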

| Compound | activity change, negative = inhibition [%] |
| --- | --- |
| CCc1nnc(NC(=O)c2ccc(NS(=O)(=O)c3ccccc3)cc2)s1 | 4.33 |
| COc1ccc(Cl)cc1Nc1nc(NCCO)nc(N2CCCC2)n1 | 1.33 |
| Cc1cc(N2CCOCC2)nc2ccc(NC(=O)C3CCCCC3)cc12 | -18 |
| CC(C)(C)Oc1ccccc1Nc1nc(NCCO)nc(N2CCCC2)n1 | -3 |
| CCCCCCCCCN1C[C@H](O)[C@@H](O)[C@H](O)[C@H]1CO | 10 |

Target: alpha-glucosidase (Oryza sativa, rice) (UniProt Q653V4)
Experiment: Counterscreen for Glucocerebrosidase Inhibitors: qHTS Assay for Rice alpha-Glucosidase at pH 5.0 (AID 997);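 also: 0% = full activity with enzyme and -100% = basal without enzyme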
Settings: rice alpha-glucosidase enzyme activity; series mostly up to 76.9 µM; activity change, negative = inhibition: at the top concentration
Procedure, shortened: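 Rice alpha-glucosidase (4 nM final) with 400 uM 4-methylumbelliferyl-alpha-D-glucopyranoside in citrate buffer pH 5.0, 20 min at room temperature, stopped at pH 10; fluorescence 365/440 nm, compounds 0.7 nM–77 uM, AC50 from Hill fits.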

| Compound | activity change, negative = inhibition [%] |
| --- | --- |
| CCc1nnc(NC(=O)c2ccc(NS(=O)(=O)c3ccccc3)cc2)s1 | -12 |
| COc1ccc(Cl)cc1Nc1nc(NCCO)nc(N2CCCC2)n1 | -9.33 |
| Cc1cc(N2CCOCC2)nc2ccc(NC(=O)C3CCCCC3)cc12 | 22.3 |
| CC(C)(C)Oc1ccccc1Nc1nc(NCCO)nc(N2CCCC2)n1 | -2.5 |
| CCCCCCCCCN1C[C@H](O)[C@@H](O)[C@H](O)[C@H]1CO | -99.3 |
